# Where “and” joins values, the source holds several entries; their conditions need not be identical. Identical values can stand only once. Like-named read-outs stand apart in the source and are kept apart here.
# Tests used:
# HPK1 = details: concentration: 1 μM, replicates: in singlicate, n = 1
# HUNK = details: concentration: 1 μM, replicates: in singlicate; n = 1
# ICK = details: concentration: 1 μM, replicates: in singlicate, n = 1
# IGF1R = details: concentration: 1 μM, replicates: in singlicate, n = 1
# IKK-alpha = system: T1, IKK-alpha; details: concentration: 1 μM, replicates: in singlicate, n = 1
# T1 construct: gene CHUK
# IKK-beta = system: T2, IKK-beta; details: concentration: 1 μM, replicates: in singlicate, n = 1
# T2 construct: gene IKBKB
# IKK-epsilon = system: T3, IKK-epsilon; details: concentration: 1 μM, replicates: in singlicate, n = 1
# T3 construct: gene IKBKE
# INSRR = details: concentration: 1 μM, replicates: in singlicate; n = 1
# INSR = details: concentration: 1 μM, replicates: in singlicate, n = 1
# IRAK1 = details: concentration: 1 μM, replicates: in singlicate, n = 1
# IRAK3 = details: concentration: 1 μM, replicates: in singlicate, n = 1
# IRAK4 = details: concentration: 1 μM, replicates: in singlicate, n = 1
# ITK = details: concentration: 1 μM, replicates: in singlicate, n = 1
# [1] = system: JAK1(JH1domain-catalytic); details: concentration: 1 μM, replicates: in singlicate, n = 1
# [2] = system: JAK1(JH2domain-pseudokinase); details: concentration: 1 μM, replicates: in singlicate, n = 1
# [3] = system: JAK2(JH1domain-catalytic); details: concentration: 1 μM, replicates: in singlicate, n = 1
# [4] = system: JAK3(JH1domain-catalytic); details: concentration: 1 μM, replicates: in singlicate, n = 1
# JNK1 = system: T4, JNK1; details: concentration: 1 μM, replicates: in singlicate, n = 1
# T4 construct: gene MAPK8
# JNK2 = system: T5, JNK2; details: concentration: 1 μM, replicates: in singlicate, n = 1
# T5 construct: gene MAPK9
# JNK3 = system: T6, JNK3; details: concentration: 1 μM, replicates: in singlicate, n = 1
# T6 construct: gene MAPK10
# 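Further: KINOMEscan kinase panel screen.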
smiles,measurement,setting,value
COc1cc2c(cc1OC[C@@H](O)CO)ncc1c3ccc(C#N)cc3[nH]c21,%Inh,HPK1,0%
same,%Inh,HUNK,0%
same,%Inh,ICK,0%
same,%Inh,IGF1R,0%
same,%Inh,IKK-alpha,51%
same,%Inh,IKK-beta,35%
same,%Inh,IKK-epsilon,40%
same,%Inh,INSRR,0%
same,%Inh,INSR,0%
same,%Inh,IRAK1,97.2%
same,%Inh,IRAK3,67%
same,%Inh,IRAK4,99.9%
same,%Inh,ITK,13%
same,%Inh,[1],0%
same,%Inh,[2],11%
same,%Inh,[3],3%
same,%Inh,[4],59%
same,%Inh,JNK1,15%
same,%Inh,JNK2,0%
same,%Inh,JNK3,0%
CC(C)(C)n1cnc2c(N)ncnc21 [SKF-97359],%Inh,HPK1,33%
same,%Inh,HUNK,19%
same,%Inh,ICK,31%
same,%Inh,IGF1R,0%
same,%Inh,IKK-alpha,0%
same,%Inh,IKK-beta,0%
same,%Inh,IKK-epsilon,0%
same,%Inh,INSRR,0%
same,%Inh,INSR,0%
same,%Inh,IRAK1,0%
same,%Inh,IRAK3,0%
same,%Inh,IRAK4,0%
same,%Inh,ITK,4%
same,%Inh,[1],0%
same,%Inh,[2],0%
same,%Inh,[3],0%
same,%Inh,[4],18%
same,%Inh,JNK1,20%
same,%Inh,JNK2,0%
same,%Inh,JNK3,2%
CCn1cnc2c(N)ncnc21 [GW345098],%Inh,HPK1,0%
same,%Inh,HUNK,4%
same,%Inh,ICK,0%
same,%Inh,IGF1R,3%
same,%Inh,IKK-alpha,0%
same,%Inh,IKK-beta,4%
same,%Inh,IKK-epsilon,0%
same,%Inh,INSRR,0%
same,%Inh,INSR,10%
same,%Inh,IRAK1,0%
same,%Inh,IRAK3,10%
same,%Inh,IRAK4,0%
same,%Inh,ITK,16%
same,%Inh,[1],10%
same,%Inh,[2],19%
same,%Inh,[3],7%
same,%Inh,[4],17%
same,%Inh,JNK1,16%
same,%Inh,JNK2,0%
same,%Inh,JNK3,0%
CCCCCc1nc2c(N)ncnc2n1CCCCC [SKF-97255],%Inh,HPK1,4%
same,%Inh,HUNK,26%
same,%Inh,ICK,0%
same,%Inh,IGF1R,0%
same,%Inh,IKK-alpha,0%
same,%Inh,IKK-beta,0%
same,%Inh,IKK-epsilon,0%
same,%Inh,INSRR,0%
same,%Inh,INSR,0%
same,%Inh,IRAK1,0%
same,%Inh,IRAK3,0%
same,%Inh,IRAK4,0%
same,%Inh,ITK,0%
same,%Inh,[1],0%
same,%Inh,[2],35%
same,%Inh,[3],33%
same,%Inh,[4],0%
same,%Inh,JNK1,0%
same,%Inh,JNK2,0%
same,%Inh,JNK3,0%
Cn1cc(-c2ccc3c(c2)CCN3C(=O)Cc2ccccc2Cl)c2c(N)ncnc21 [GSK2608885],%Inh,HPK1,64%
same,%Inh,HUNK,7%
same,%Inh,ICK,5%
same,%Inh,IGF1R,95.5%
same,%Inh,IKK-alpha,0%
same,%Inh,IKK-beta,0%
same,%Inh,IKK-epsilon,37%
same,%Inh,INSRR,90.5%
same,%Inh,INSR,48%
same,%Inh,IRAK1,0%
same,%Inh,IRAK3,32%
same,%Inh,IRAK4,0%
same,%Inh,ITK,4%
same,%Inh,[1],0%
same,%Inh,[2],2%
same,%Inh,[3],0%
same,%Inh,[4],56%
same,%Inh,JNK1,19%
same,%Inh,JNK2,55%
same,%Inh,JNK3,6%
C[C@@H](Oc1cc(-n2cnc3ccc(NC(=O)NC(C)(C)C)cc32)sc1C(N)=O)c1ccccc1Cl [GSK346294],%Inh,HPK1,35%
same,%Inh,HUNK,0%
same,%Inh,ICK,0%
same,%Inh,IGF1R,0%
same,%Inh,IKK-alpha,0%
same,%Inh,IKK-beta,0%
same,%Inh,IKK-epsilon,23%
same,%Inh,INSRR,0%
same,%Inh,INSR,0%
same,%Inh,IRAK1,15%
same,%Inh,IRAK3,12%
same,%Inh,IRAK4,0%
same,%Inh,ITK,14%
same,%Inh,[1],2%
same,%Inh,[2],0%
same,%Inh,[3],0%
same,%Inh,[4],0%
same,%Inh,JNK1,0%
same,%Inh,JNK2,6%
same,%Inh,JNK3,0%
CN(C(=O)c1ccc(-c2cc(-c3c[nH]nc3-c3ccccn3)ccn2)cc1)C1CCOCC1 [GW810083],%Inh,HPK1,30%
same,%Inh,HUNK,0%
same,%Inh,ICK,78%
same,%Inh,IGF1R,0%
same,%Inh,IKK-alpha,0%
same,%Inh,IKK-beta,0%
same,%Inh,IKK-epsilon,0%
same,%Inh,INSRR,0%
same,%Inh,INSR,0%
same,%Inh,IRAK1,0%
same,%Inh,IRAK3,0%
same,%Inh,IRAK4,0%
same,%Inh,ITK,5%
same,%Inh,[1],0%
same,%Inh,[2],0%
same,%Inh,[3],0%
same,%Inh,[4],0%
same,%Inh,JNK1,42%
same,%Inh,JNK2,45%
same,%Inh,JNK3,38%
c1ccc(-c2cc(-c3c[nH]nc3-c3ccccn3)ccn2)cc1 [GW576604],%Inh,HPK1,25%
same,%Inh,HUNK,16%
same,%Inh,ICK,0%
same,%Inh,IGF1R,19%
same,%Inh,IKK-alpha,0%
same,%Inh,IKK-beta,0%
same,%Inh,IKK-epsilon,0%
same,%Inh,INSRR,0%
same,%Inh,INSR,2%
same,%Inh,IRAK1,7%
same,%Inh,IRAK3,0%
same,%Inh,IRAK4,9%
same,%Inh,ITK,3%
same,%Inh,[1],17%
same,%Inh,[2],0%
same,%Inh,[3],6%
same,%Inh,[4],0%
same,%Inh,JNK1,35%
same,%Inh,JNK2,65%
same,%Inh,JNK3,70%
NCCNS(=O)(=O)c1ccc(-c2ccnc3[nH]ccc23)cc1 [GSK977617],%Inh,HPK1; 1 µM,59% and 44%
same,%Inh,HUNK,0%
same,%Inh,ICK; 1 µM,19% and 2%
same,%Inh,IGF1R; 1 µM,8% and 16%
same,%Inh,IKK-alpha; 1 µM,97.7% and 94.3%
same,%Inh,IKK-beta; 1 µM,99.4%
same,%Inh,IKK-epsilon; 1 µM,29% and 32%
same,%Inh,INSRR,2%
same,%Inh,INSR; 1 µM,18% and 4%
same,%Inh,IRAK1; 1 µM,81% and 65%
same,%Inh,IRAK3; 1 µM,60% and 39%
same,%Inh,IRAK4; 1 µM,22% and 8%
same,%Inh,ITK; 1 µM,66% and 44%
same,%Inh,[1]; 1 µM,38% and 26%
same,%Inh,[2]; 1 µM,32% and 25%
same,%Inh,[3]; 1 µM,95.6% and 90.8%
same,%Inh,[4]; 1 µM,83% and 84%
same,%Inh,JNK1; 1 µM,42% and 18%
same,%Inh,JNK2; 1 µM,30% and 9%
same,%Inh,JNK3; 1 µM,27% and 15%
Cc1cccc(-c2nc(-c3ccc(S(C)(=O)=O)cc3)sc2-c2ccncc2)c1,%Inh,HPK1,0%
same,%Inh,HUNK,0%
same,%Inh,ICK,0%
same,%Inh,IGF1R,7%
same,%Inh,IKK-alpha,0%
same,%Inh,IKK-beta,1%
same,%Inh,IKK-epsilon,0%
same,%Inh,INSRR,7%
same,%Inh,INSR,8%
same,%Inh,IRAK1,18%
same,%Inh,IRAK3,33%
same,%Inh,IRAK4,15%
same,%Inh,ITK,19%
same,%Inh,[1],15%
same,%Inh,[2],17%
same,%Inh,[3],0%
same,%Inh,[4],6%
same,%Inh,JNK1,26%
same,%Inh,JNK2,28%
same,%Inh,JNK3,33%
COc1ccc(Nc2nccc(N3CCC(NC(=O)Nc4cccc(C(C)=O)c4)C3)n2)cc1 (stereo not drawn) [GSK1379731],%Inh,HPK1,40%
same,%Inh,HUNK,3%
same,%Inh,ICK,0%
same,%Inh,IGF1R,0%
same,%Inh,IKK-alpha,9%
same,%Inh,IKK-beta,1%
same,%Inh,IKK-epsilon,0%
same,%Inh,INSRR,0%
same,%Inh,INSR,0%
same,%Inh,IRAK1,6%
same,%Inh,IRAK3,0%
same,%Inh,IRAK4,4%
same,%Inh,ITK,14%
same,%Inh,[1],0%
same,%Inh,[2],0%
same,%Inh,[3],17%
same,%Inh,[4],0%
same,%Inh,JNK1,14%
same,%Inh,JNK2,15%
same,%Inh,JNK3,4%
O=C(Nc1cccc(-c2nn3ncccc3c2-c2ccnc(Nc3cccc(C(F)(F)F)c3)n2)c1)c1c(F)cccc1F [GSK299495],%Inh,HPK1,35%
same,%Inh,HUNK,4%
same,%Inh,ICK,8%
same,%Inh,IGF1R,14%
same,%Inh,IKK-alpha,33%
same,%Inh,IKK-beta,17%
same,%Inh,IKK-epsilon,0%
same,%Inh,INSRR,0%
same,%Inh,INSR,0%
same,%Inh,IRAK1,38%
same,%Inh,IRAK3,0%
same,%Inh,IRAK4,21%
same,%Inh,ITK,23%
same,%Inh,[1],22%
same,%Inh,[2],0%
same,%Inh,[3],0%
same,%Inh,[4],0%
same,%Inh,JNK1,31%
same,%Inh,JNK2,27%
same,%Inh,JNK3,14%
COC(=O)Nc1nc2cc(Oc3ccc(NC(=O)Nc4cc(F)ccc4F)cc3)ccc2[nH]1.Cl [GW701424],%Inh,HPK1,30%
same,%Inh,HUNK,20%
same,%Inh,ICK,0%
same,%Inh,IGF1R,18%
same,%Inh,IKK-alpha,33%
same,%Inh,IKK-beta,4%
same,%Inh,IKK-epsilon,16%
same,%Inh,INSRR,0%
same,%Inh,INSR,0%
same,%Inh,IRAK1,36%
same,%Inh,IRAK3,0%
same,%Inh,IRAK4,6%
same,%Inh,ITK,0%
same,%Inh,[1],26%
same,%Inh,[2],0%
same,%Inh,[3],1%
same,%Inh,[4],0%
same,%Inh,JNK1,0%
same,%Inh,JNK2,2%
same,%Inh,JNK3,0%
Cc1c(Cn2c(C)nn3c(=O)cc(N4CCOC(C)C4)nc23)cccc1C(F)(F)F (stereo not drawn) [GSK2344444],%Inh,HPK1,9%
same,%Inh,HUNK,0%
same,%Inh,ICK,0%
same,%Inh,IGF1R,7%
same,%Inh,IKK-alpha,12%
same,%Inh,IKK-beta,18%
same,%Inh,IKK-epsilon,5%
same,%Inh,INSRR,3%
same,%Inh,INSR,17%
same,%Inh,IRAK1,0%
same,%Inh,IRAK3,0%
same,%Inh,IRAK4,13%
same,%Inh,ITK,7%
same,%Inh,[1],2%
same,%Inh,[2],0%
same,%Inh,[3],19%
same,%Inh,[4],38%
same,%Inh,JNK1,0%
same,%Inh,JNK2,8%
same,%Inh,JNK3,2%
COc1ccc(Nc2ncc(C#N)c(Nc3ccccc3C(N)=O)n2)cc1N1CCN(C)CC1.Cl [GSK1558669],%Inh,HPK1,96.4%
same,%Inh,HUNK,0%
same,%Inh,ICK,97.6%
same,%Inh,IGF1R,99.6%
same,%Inh,IKK-alpha,97.8%
same,%Inh,IKK-beta,88%
same,%Inh,IKK-epsilon,93.8%
same,%Inh,INSRR,100%
same,%Inh,INSR,99.9%
same,%Inh,IRAK1,99.8%
same,%Inh,IRAK3,100%
same,%Inh,IRAK4,99.4%
same,%Inh,ITK,99.8%
same,%Inh,[1],0%
same,%Inh,[2],99.9%
same,%Inh,[3],99.1%
same,%Inh,[4],98.8%
same,%Inh,JNK1,99.5%
same,%Inh,JNK2,100%
same,%Inh,JNK3,99.9%

# Reference: paper PMC5540273 (PLoS ONE, 2017)
